Source: PubChem
ELG1 genotoxic: qHTS screen for small molecules that induce genotoxicity in human embryonic kidney (HEK293T) cells expressing luciferase-tagged ELG1 | HEK293T ELG1-luciferase reporter, luminescence, 16 h | Potency, µM (titrated, usually from 46 µM), usual class: activators | 330,000 compounds, 1.3% hits; note: nearly all actives have a fitted effect of over 60% in size
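Reporter readout depends on ELG1 protein level, which increases with genetic stress. After 16 hr compound exposure at 37 °C, luciferase activity was quantified using ONE-Glo.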
SMN2 splice enh: qHTS Assay for Enhancers of SMN2 Splice Variant Expression; AID 1458, 2008; 210,000 compounds, 2.8% hits; HEK293 SMN2-luciferase splicing reporter, luminescence, 30-36 h; Potency, µM (series often up to 46.1 µM), actives largely listed as activators; note: nearly all actives have a fitted effect of over 55% in size
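HEK293 cells carry an SMN2 […]–luciferase reporter in which exon 7 inclusion puts luciferase in frame. Cells were plated 10-12 h before compound addition, then incubated 30-36 h at 37C. ONE-Glo luminescence was read; sodium butyrate at 4.5 mM final served as control.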
NPC1 prom act: qHTS Assay for NPC1 Promoter Activators. 320,000 compounds, 2.4% hits. Potency, µM (titrated, usually from 9.22 µM), actives largely listed as activators. Huh7 NPC1 promoter luciferase reporter, 24 h; note: nearly all actives have a fitted effect of over 60% in size
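NPC1 promoter–luciferase Huh7 cells; 24 h compound; luminescence.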
Rab9 prom act: qHTS Assay for Rab9 Promoter Activators; 320,000 compounds, 2.8% hits; Huh7 Rab9 promoter-luciferase reporter, luminescence, 24 h; Potency, µM (highest dose often 9.22 µM), hits mostly activators; AID 485297, 2010; note: nearly all actives have a fitted effect of over 60% in size
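Using Huh7 cells stably transfected with Rab9 promoter–luciferase, compounds were incubated 24 h at 37 °C, 5% CO2; luciferase luminescence was read 10 min after reagent addition.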
FLuc modulator: qHTS profiling assay for firefly luciferase inhibitor/activator using purifed enzyme and Km concentrations of substrates (counterscreen for miR-21 project); Luciferin 4-monooxygenase (Photinus pyralis), P08659; purified FLuc, Km substrates, luminescence inhibition; Potency, µM (doses to about 57.5 µM), hits mostly inhibitors; 360,000 compounds, 6.9% hits; AID 588342, 2011; note: nearly all actives have a fitted effect of over 55% in size
Target sequence (P08659 whole entry, looked up): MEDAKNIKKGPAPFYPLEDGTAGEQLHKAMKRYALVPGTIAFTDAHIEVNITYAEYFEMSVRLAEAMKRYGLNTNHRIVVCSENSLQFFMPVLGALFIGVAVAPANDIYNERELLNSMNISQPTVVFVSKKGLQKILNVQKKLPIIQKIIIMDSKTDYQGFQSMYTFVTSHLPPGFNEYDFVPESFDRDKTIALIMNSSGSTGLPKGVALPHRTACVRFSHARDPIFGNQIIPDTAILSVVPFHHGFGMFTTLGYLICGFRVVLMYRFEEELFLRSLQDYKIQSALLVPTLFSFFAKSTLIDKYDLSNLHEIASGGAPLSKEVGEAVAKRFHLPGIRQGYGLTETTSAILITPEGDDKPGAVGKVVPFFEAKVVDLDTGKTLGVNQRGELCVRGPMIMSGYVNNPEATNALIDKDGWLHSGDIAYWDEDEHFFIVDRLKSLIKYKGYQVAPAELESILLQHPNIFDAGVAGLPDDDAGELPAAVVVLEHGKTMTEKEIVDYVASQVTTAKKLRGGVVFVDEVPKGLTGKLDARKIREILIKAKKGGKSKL
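Biochemical qHTS of compounds, final roughly 60 µM downward over six points, against 10 nM purified firefly luciferase using Km concentrations of substrates (10 uM D-luciferin, 10 uM ATP) in Tris acetate pH 7.5 buffer; luminescence output.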
Numbers stand for hits; n = inactive; u = inconclusive; x = not tested or not shown; [ ] = another dose, or the depositor's remark. Shown are actives, neighbours in structure and some others; about 7.4% of the full set was active somewhere. Calls come from the whole dose curve; as a rule, active = well fitted curve in the direction sought with a large enough effect; inconclusive = small, poorly fitted or top-dose-only effect, or another doubt; inactive = no such curve, though single readings can be large; an effect the other way counts as inactive or inconclusive.

SMILES | ELG1 genotoxic | SMN2 splice enh | NPC1 prom act | Rab9 prom act | FLuc modulator
Cc1ccc(C(=O)NC(=S)NCC2CCCO2)cc1Br (configuration not stated) | n | 20µM | n | n | 19µM
CC(=O)N1c2ccc(S(=O)(=O)NCCC(=O)Nc3ccc(OC(F)(F)F)cc3)cc2CC1C (configuration not stated) | n[9.26 µM] | x | n | n | n
O=C(Nc1nc2ccc(SC(F)F)cc2s1)c1ccc(NS(=O)(=O)c2ccc(F)c(F)c2)cc1 | n | n | n | n | 15.1µM
Cc1nc2ccc(C(=O)OCc3ccccc3Br)cc2nc1C | u | n | 3.2µM | 1.1µM | 12µM
Nc1nnc(SCC(=O)Nc2ccc(Cl)cc2)s1 | x | x | x | x | n
Cc1ccc(-c2nc(CS(=O)CC(=O)NCc3ccc4c(c3)OCO4)c(C)o2)cc1 (configuration not stated) | n | x | n | n | n
Nc1cccc2c1C(=O)N(C(=O)/C=C/c1cccc(F)c1)C2=O | n | n | n | n | 21.3µM
CN(CC(=O)Nc1cccc(F)c1)C(=O)c1cn(-c2ccccc2)nc1-c1ccc(F)cc1 | n | x | n | n | u
O=C(NC(=S)Nc1ccc(N2CCOCC2)cc1)c1cccs1 | n | x | u | 0.794µM | 23.9µM
O=C(N/N=C/c1ccc(Br)s1)c1c[nH]c2ccccc12 | n | 8.9µM | 3.5µM | 2.8µM | 21µM
C#CCN1Cc2ccccc2Oc2cc(Br)ccc2S1(=O)=O | n | x | x | x | x
CCOC(=O)c1cc2c(=O)n3ccccc3nc2n(CCOC)c1=NC(=O)c1c(-c2ccccc2Cl)noc1C | x | n | x | x | n
CC(C)c1ccc(C(=O)Nc2cccc3cccnc23)cc1 | x | n | x | x | 9.53µM
c1c[nH]c(CN2CCOCC2)n1 | x | n[9.22 µM] | x | x | x
CCN1CCN(C(=O)CSc2cc(=O)n(CC)c3ccccc23)CC1 | 21µM | n | n | n | n
CCN(CC)c1ccc(/C=N/NC(=O)c2ccc3c(c2)OCCO3)cc1 | n | x | n | n | 7.6µM
O=C(CCN1CCc2ccccc2C1)c1ccc2c(c1)OCCO2 | n | n | n | n | u
COc1ccc(-c2nnc(SCC(=O)c3cc(C)n(Cc4cccs4)c3C)o2)cc1 | n | n | n | n | u
CCN(CC)CCn1c2ccccc2c2nc3ccc([N+](=O)[O-])cc3cc21 | 23.1µM | x | n | n | u
Cc1ccc2c(c1)CCCN2C(=O)c1ccc2c(c1)OCO2 | n | n | n | n | n
COc1ccccc1CNC(=O)c1oc2ccc(S(=O)(=O)N3CCCCC3)cc2c1C | x | x | x | x | n
COc1ccccc1OC(C)C(=O)Nc1ccccc1C(=O)NCC1CCCO1 (configuration not stated) | n | x | n | n | n
Cc1nc(-c2ccc(S(=O)(=O)NCc3ccc(N(C)C)cc3)cc2)co1 | x | x | x | x | n
CCOC(=O)N1CCN(C(=O)CN(c2ccc(C)cc2C)S(=O)(=O)c2ccccc2)CC1 | x | n | x | x | n
Cc1ccc(C(=O)Nc2cc(C(C)C)c(O)c(C(C)C)c2)cc1 | n | n | n | n | 23.9µM
SMILES | ELG1 genotoxic | SMN2 splice enh | NPC1 prom act | Rab9 prom act | FLuc modulator
CC(=O)c1ccc(Nc2ncnc3c2oc2ccccc23)cc1 | 2.1µM | 1.6µM | 1.4µM | u | u
O=C1/C(=C/c2cccnc2)SC(=S)N1CC1CCCO1 (configuration not stated) | n | n | n | n | u
Cc1nc(C)c(-c2ccc(SCc3ccccc3C)nn2)s1 | n | x | n | n | 13µM
CC(C)Oc1ccc(C(=O)Nc2cccc3cccnc23)cc1 | n | x | n | n | 10.7µM
COc1cc(/C=C2\SC(=N)N(c3ccc(F)cc3)C2=O)ccc1O | n | n | n | n | n
O=C(NC(=O)N1CCN(c2ccc([N+](=O)[O-])cn2)CC1)c1c(Cl)cccc1Cl | n | x | n | n | n
CCCOc1cccc(C(=O)Nc2ccc(Br)cc2F)c1 | u | 13µM | u | u | 2.7µM
CCOc1cc(C=O)ccc1OCCSc1ccc(C)cc1 | n | n | n | n | n
COc1ccc(S(=O)(=O)N2CCC(C(=O)NC(c3nc4ccccc4[nH]3)C(C)C)CC2)cc1 (configuration not stated) | n | x | n | n | n
O=C(NCC(O)c1ccccc1)c1ccccc1 (configuration not stated) | u | x | 2.82µM | 3.98µM | 21.3µM
c1ccc(OCc2nc3ccccc3s2)cc1 | u | 13µM | 2.5µM | 2.8µM | 3.4µM
c1ccc(-c2nccc(-c3ccco3)n2)nc1 | n | n | n | n | n
CC(=O)Nc1ccc(Nc2cc(C)nc3c(-c4ccc(Cl)cc4)cnn23)cc1 | n | u | 2.2µM | 2.5µM | n
COc1ccc(NS(=O)(=O)c2cccc(C(=O)N/N=C/c3ccc4c(c3)OCCO4)c2)cc1 | n | n | n | n | n
CCC(C)Nc1nc2c(c(=O)n(C)c(=O)n2C)n1C (configuration not stated) | n | x | n | n | n
CC1CC(C)CN(C(=O)CSc2nnc(-c3ccc(F)cc3)o2)C1 (configuration not stated) | n | n | n | n | n
CCOc1ccc(CCNC(=O)Cc2ccc(NC(=O)N3CCSc4ncccc43)cc2)cc1 | x | x | x | x | n
CCOC(=O)C1(Cc2cccc(Cl)c2)CCCN(C(=O)CCOC)C1 (configuration not stated) | n | x | n | n | u
CCOc1cnc(-c2ccccc2F)o1 | n | n | n | n | 16.9µM
CC(=O)Nc1cc2nn(-c3ccccc3)nc2cc1C | 3.3µM | x | 0.63µM | 0.56µM | 2.4µM
COc1ccc(-n2nc(C(=O)NCC(=O)N3CCC(C)CC3)c3ccccc3c2=O)c(OC)c1 | u | x | u | u | 1.5µM
COc1cccc(-c2cc(C(=O)N/N=C/c3ccco3)c3ccccc3n2)c1 | n | x | n | n | 3.38µM
CCOC(=O)c1sc(N2C(=O)c3oc4ccccc4c(=O)c3C2c2ccc(C(C)(C)C)cc2)nc1C (configuration not stated) | x | n | x | x | n
CCc1nc2ccc(C(=O)NCc3ccccc3C)cc2nc1CC | x | x | x | x | n
Cc1nc(SCC(=O)c2cccs2)c2oc3ccccc3c2n1 | u | 10µM | u | 4µM | 9.5µM
SMILES | ELG1 genotoxic | SMN2 splice enh | NPC1 prom act | Rab9 prom act | FLuc modulator
CCc1nnc(SCC(=O)N(CC)c2ccccc2)c2cc3oc(C)cc3n12 | x | x | x | x | n
COc1ccc(CN(C(=O)Cn2nnc(-c3ccc(C)o3)n2)C(C(=O)NCC2CCCO2)c2ccco2)cc1 (configuration not stated) | u | x | u | u | 0.19µM
CS(=O)(=O)c1ccc(Cl)c(C(=O)Nc2ccc3nc(N4CCOCC4)sc3c2)c1 | n | x | n | n | u
Cc1ccc(OCc2cc(C(=O)N(C)CCc3ccccn3)no2)cc1C | n[9.26 µM] | x | u | 3.5µM | 13µM
Cc1cccc(C)c1Nc1c(-c2ccsc2)nc2cccc(C)n12 | x | n | x | x | n
O=[N+]([O-])c1ccc2nc(N3CCCC3)sc2c1 | u | x | 3.2µM | 3.5µM | 11µM
COc1ccc(-n2nc(C(=O)NCCc3cccc(C)c3)c3c4ccccc4n(C)c3c2=O)cc1Cl | x | n | x | x | n
O=C(Nc1ccc(N2CCCC2)c(Cl)c1)c1ccc(Br)o1 | u | 11.2µM | 3.55µM | 2.82µM | 5.36µM
Cc1ccc(SCCSc2nc(C)cc(=O)[nH]2)cc1 | 23µM | x | u | u | 5.4µM
CC(=O)Nc1ccc(-c2cc3ccccc3o2)cc1 | u | 11µM | 2.2µM | 3.2µM | 3µM
